Among all 39,000 compounds or so, about 3,300 (8.5%) were called active. The sample as a whole holds a higher share of actives than the screen did.
Test system: HepG2
Assay: cytotoxicity call (relative viability < 0.9)
Conditions: 10 µM

| Structure (SMILES) | cytotoxicity call |
| --- | --- |
| C[C@H](CO)N1C[C@H](C)[C@H](CN(C)Cc2ccncc2)Oc2ccc(NC(=O)CCCN(C)C)cc2C1=O | inactive |
| C[C@@H]1CN([C@@H](C)CO)C(=O)c2cc(NC(=O)Nc3ccccc3)ccc2O[C@H]1CN(C)Cc1ccc(Cl)c(Cl)c1 | active |
| C[C@@H]1CN([C@H](C)CO)C(=O)c2cc(NS(=O)(=O)c3ccc(F)cc3)ccc2O[C@@H]1CN(C)CC1CC1 | inactive |
| Cc1noc(C)c1NC(=O)N(C)C[C@H]1OCCCC[C@@H](C)Oc2ccc(NC(=O)NC3CCCCC3)cc2C(=O)N([C@H](C)CO)C[C@@H]1C | active |
| Cc1ccc(S(=O)(=O)Nc2ccc3c(c2)C(=O)N([C@@H](C)CO)C[C@H](C)[C@@H](CN(C)S(=O)(=O)c2ccc(Cl)cc2)OCCCC[C@H](C)O3)cc1 | active |
| C[C@H](CO)N1C[C@H](C)[C@H](CN(C)Cc2cccc(C(F)(F)F)c2)Oc2ncc(-c3cc4ccccc4o3)cc2C1=O | inactive |
| C[C@H](CO)N1C[C@H](C)[C@@H](CN(C)Cc2ccc(C(F)(F)F)cc2)OCCCC[C@H](C)Oc2ccc(NC(=O)CCC(F)(F)F)cc2C1=O | inactive |
| Cc1ccc(S(=O)(=O)N(C)C[C@H]2OCCCC[C@@H](C)Oc3ccc(NC(=O)NC4CCCCC4)cc3C(=O)N([C@@H](C)CO)C[C@@H]2C)cc1 | active |
| C[C@@H]1CN([C@@H](C)CO)C(=O)c2cc(NC(=O)CCCN(C)C)ccc2O[C@@H](C)CCCCO[C@@H]1CN(C)S(=O)(=O)c1cn(C)cn1 | inactive |
| N#CCN(CC#N)C(=O)c1ccco1 | inactive |
| C[C@H](CO)N1C[C@H](C)[C@H](CN(C)Cc2ccc(-c3ccccc3)cc2)Oc2ccc(NC(=O)Cn3cnnn3)cc2C1=O | inactive |
| C[C@@H]1CN([C@@H](C)CO)C(=O)Cc2cc(NC(=O)Nc3ccc(C(F)(F)F)cc3)ccc2O[C@H]1CN(C)Cc1ccncc1 | inactive |
| Cc1ccc(S(=O)(=O)Nc2ccc3c(c2)C(=O)N([C@@H](C)CO)C[C@H](C)[C@@H](CN(C)Cc2ccc4c(c2)OCO4)OCCCC[C@@H](C)O3)cc1 | inactive |
| C[C@H](CO)N1C[C@H](C)[C@H](CN(C)Cc2ccc(Oc3ccccc3)cc2)Oc2ccc(NC(=O)Nc3ccccc3)cc2C1=O | inactive |
| C[C@H](CO)N1C[C@H](C)[C@@H](CN(C)Cc2ccc(C(=O)O)cc2)Oc2ccc(NC(=O)Nc3cccc4ccccc34)cc2CC1=O | inactive |
| Cc1noc(C)c1S(=O)(=O)Nc1ccc2c(c1)C(=O)N([C@@H](C)CO)C[C@@H](C)[C@H](CN(C)C(=O)Nc1ccc(C(F)(F)F)cc1)OCCCC[C@@H](C)O2 | inactive |
| CO[C@H]1CN(C)C(=O)c2ccc(NC(=O)Nc3cccc(Cl)c3)cc2OC[C@H](C)N(C(=O)Nc2c(C)noc2C)C[C@H]1C | inactive |
| C[C@@H]1CN([C@H](C)CO)C(=O)c2cc(C3=CCCC3)cnc2O[C@H]1CN(C)C(=O)Nc1ccc(C(F)(F)F)cc1 | inactive |
| C[C@@H]1CN([C@H](C)CO)C(=O)c2cccc(NC(=O)CCCCCC(=O)Nc3ccccc3N)c2O[C@H]1CN(C)Cc1ccc(-c2ccccc2)cc1 | inactive |
| C[C@@H]1CN([C@@H](C)CO)C(=O)c2cc(NC(=O)NC3CCCCC3)ccc2O[C@@H]1CN(C)Cc1ccc(Oc2ccccc2)cc1 | active |
| O=C(C[C@H]1C[C@H]2c3cc(NC(=O)c4ccc5c(c4)OCO5)ccc3O[C@H]2[C@@H](CO)O1)NCc1ccc(Oc2ccccc2)cc1 | active |
| C[C@@H]1CCCCO[C@@H](CN(C)C(=O)Nc2ccc(C(F)(F)F)cc2)[C@H](C)CN([C@@H](C)CO)C(=O)c2cc(NC(=O)Nc3ccc(F)cc3)ccc2O1 | inactive |
| O=C(N[C@H](NC(=S)Nc1ccc(F)c([N+](=O)[O-])c1)C(Cl)(Cl)Cl)C(c1ccccc1)c1ccccc1 | active |
| CC(C)(C)OC(=O)C[C@H]1CC=CC[C@@H](CC(=O)NCCO)C(=O)N[C@@H](Cc2ccccc2)COC1=O | inactive |
| Cc1noc(C)c1S(=O)(=O)N(C)C[C@H]1OCCCC[C@H](C)Oc2ccc(NC(=O)Nc3ccc(C(F)(F)F)cc3)cc2C(=O)N([C@H](C)CO)C[C@H]1C | inactive |
| Nc1ccc2cc3ccc(N)cc3nc2c1.O=S(=O)(O)O | active |
| COCC(=O)Nc1ccc2c(c1)C(=O)N(C)C[C@@H](OC)[C@H](C)CN(Cc1ccccc1F)[C@H](C)CO2 | inactive |

| Structure (SMILES) | cytotoxicity call |
| --- | --- |
| Nc1nc2c(ncn2COC(CO)CO)c(=O)[nH]1.O | inactive |
| Cc1noc(C)c1NC(=O)Nc1ccc2c(c1)C(=O)N([C@@H](C)CO)C[C@H](C)[C@H](CN(C)Cc1ccc(C(F)(F)F)cc1)O2 | inactive |
| C[C@H](CO)N1C[C@H](C)[C@@H](CN(C)Cc2ccc(C(=O)O)cc2)OCCCC[C@H](C)Oc2ccc(NC(=O)Nc3cccc4ccccc34)cc2C1=O | inactive |
| Cc1noc(C)c1NC(=O)Nc1ccc2c(c1)CC(=O)N([C@@H](C)CO)C[C@H](C)[C@@H](CN(C)S(=O)(=O)c1c(C)noc1C)O2 | inactive |
| C[C@H](CO)N1C[C@H](C)[C@@H](CN(C)C(=O)Nc2ccccc2)Oc2ccc(NC(=O)Cn3cnnn3)cc2CC1=O | inactive |
| Cc1nc(-c2cccc(F)c2)cs1 | inactive |
| CSc1ccc(-c2nnn(CC(N)=O)n2)cc1 | inactive |
| C[C@@H]1CN([C@H](C)CO)C(=O)c2cc(C#CC3CCCCC3)cnc2O[C@H]1CN(C)C(=O)c1ccncc1 | inactive |
| CO[C@@H]1CN(C)C(=O)c2ccc(NS(C)(=O)=O)cc2OC[C@@H](C)N(C(=O)C2CCCCC2)C[C@H]1C | inactive |
| C[C@H](CO)N1C[C@H](C)[C@H](CN(C)S(C)(=O)=O)Oc2c(NS(=O)(=O)c3cn(C)cn3)cccc2C1=O | active |
| C[C@H]1CCCCO[C@H](CN(C)CC2CCCCC2)[C@@H](C)CN([C@@H](C)CO)C(=O)c2cc(NS(=O)(=O)c3ccc(Cl)cc3)ccc2O1 | inactive |
| C[C@H]1CN([C@@H](C)CO)C(=O)c2c(c3ccccc3n2C)-c2ccccc2CO[C@@H]1CN(C)Cc1cccc(C(=O)O)c1 | inactive |
| C[C@H](c1cccnc1)N(C(=O)Nc1ccccc1)C1CCCCC1 | active |
| Cc1ccc(NC(=O)CC(C)C)cc1 | inactive |
| CCCNC(=O)Nc1ccc2c(c1)OC[C@H](C)N(C(=O)C1CCOCC1)C[C@H](C)[C@@H](OC)CN(C)C2=O | inactive |
| C[C@@H]1CN([C@@H](C)CO)C(=O)c2cc(NC(=O)Nc3cccc4ccccc34)ccc2O[C@@H](C)CCCCO[C@H]1CN(C)CC1CC1 | inactive |
| CC1=C(C(=O)OCCN(Cc2ccccc2)c2ccccc2)[C@@H](c2cccc([N+](=O)[O-])c2)C(P2(=O)OCC(C)(C)CO2)=C(C)N1.CCO.Cl | inactive |
| C[C@@H]1CN([C@H](C)CO)C(=O)c2cc(NC(=O)CCN3CCOCC3)ccc2O[C@H]1CN(C)CC1CCCCC1 | inactive |
| C[C@H](CO)N1C[C@H](C)[C@H](CN(C)C(=O)Nc2ccc3c(c2)OCO3)Oc2ccc(NC(=O)c3ccncc3)cc2CC1=O | inactive |
| C=CCC[C@H](Cc1ccc(F)cc1)C(=O)O[C@H](CNC(=O)[C@@H](CC=C)CC(=O)N[C@@H](CO)Cc1ccccc1)c1ccccc1 | inactive |
| C[C@@H]1CCCCO[C@@H](CN(C)Cc2ccc(C(=O)O)cc2)[C@@H](C)CN([C@@H](C)CO)C(=O)c2cc(NC(=O)Nc3cccc4ccccc34)ccc2O1 | inactive |
| C[C@H](CO)N1C[C@H](C)[C@@H](CN(C)Cc2ccc(-c3ccccc3)cc2)Oc2c(NC(=O)c3ccncc3)cccc2C1=O | active |
| C[C@H]1CN([C@@H](C)CO)C(=O)Cc2cc(NS(=O)(=O)c3ccc(Cl)cc3)ccc2O[C@@H]1CN(C)C | active |
| Cc1ccc(S(=O)(=O)Nc2ccc3c(c2)C(=O)N([C@@H](C)CO)C[C@@H](C)[C@@H](CN(C)C(=O)NC(C)C)O3)cc1 | inactive |
| CCNC(=O)[C@H]1[C@H](CO)[C@H]2Cn3c(ccc(-c4cccc(OC)c4)c3=O)[C@H]2N1S(C)(=O)=O | inactive |
| C[C@@H]1CN([C@H](C)CO)C(=O)Cc2cc(NC(=O)C3CC3)ccc2O[C@H]1CN(C)Cc1ccc(Oc2ccccc2)cc1 | inactive |
| CC(O)(P(=O)([O-])O)P(=O)([O-])O.[Na+].[Na+] | inactive |

| Structure (SMILES) | cytotoxicity call |
| --- | --- |
| COC(=O)c1cn(CC(N)=O)c2ccccc12 | inactive |
| C[C@H](CO)N1C[C@H](C)[C@@H](CN(C)C(=O)Nc2ccc(C(F)(F)F)cc2)Oc2c(NS(=O)(=O)c3ccc(Cl)cc3)cccc2C1=O | inactive |
| C/N=C1/S[C@@H]2CS(=O)(=O)C[C@@H]2N1C | inactive |
| C[C@H](CO)N1C[C@H](C)[C@@H](CN(C)C(=O)Nc2ccc(N3CCN(C)CC3)cc2)OCc2cnnn2CCCC1=O | inactive |
| CC(=O)OCC(=O)O[C@@H]1[C@H]2[C@@H](OC(=O)c3ccccc3)[C@@H](C)C[C@]2(O)[C@H](OC(C)=O)[C@@]2(C)[C@H](OC(C)=O)[C@]1(OC(C)=O)C[C@H]1C(=O)C(C)(C)C[C@@H]12 | inactive |
| c1ccc2c(-c3cn[nH]c3)ccnc2c1 | inactive |
| CC(C)C#Cc1cnc2c(c1)C(=O)N([C@H](C)CO)C[C@H](C)[C@@H](CN(C)C(=O)c1ccc3c(c1)OCO3)O2 | inactive |
| C[C@H](CO)N1C[C@H](C)[C@@H](CN(C)Cc2ccc(C(=O)Nc3ccccc3N)cc2)Oc2c(NS(=O)(=O)c3ccc(Cl)cc3)cccc2C1=O | inactive |
| CNC[C@H]1Oc2c(NS(=O)(=O)c3cn(C)cn3)cccc2C(=O)N([C@@H](C)CO)C[C@H]1C | inactive |
| C[C@H]1CN([C@@H](C)CO)C(=O)c2cc(NC(=O)CCCCCC(=O)Nc3ccccc3N)ccc2O[C@H]1CN(C)Cc1ccc(-c2ccccc2)cc1 | inactive |
| Cc1noc(C)c1S(=O)(=O)N(C)C[C@H]1OCCCC[C@H](C)Oc2ccc(N(C)C)cc2C(=O)N([C@H](C)CO)C[C@@H]1C | inactive |
| Cc1nc2c(cc1C(=O)NN)c(=O)n(C)c(=O)n2C | inactive |
| C[C@@H]1CCCCO[C@@H](CN(C)CC2CCCCC2)[C@H](C)CN([C@@H](C)CO)C(=O)c2cc(NS(=O)(=O)c3ccc(Cl)cc3)ccc2O1 | inactive |
| C[C@@H]1CN([C@H](C)CO)C(=O)c2cccc(NC(=O)C3CCOCC3)c2O[C@@H]1CN(C)S(=O)(=O)c1ccc(Cl)cc1 | inactive |
| C[C@@H]1CCCCO[C@@H](CN(C)S(=O)(=O)c2cccs2)[C@@H](C)CN([C@@H](C)CO)C(=O)c2cc(NC(=O)c3ccccc3)ccc2O1 | inactive |
| COc1ccc(CN(C)C[C@@H]2OCCCC[C@@H](C)Oc3ccc(NS(=O)(=O)c4ccc(OC)cc4)cc3C(=O)N([C@@H](C)CO)C[C@H]2C)cc1 | inactive |
| O=C1CN(S(=O)(=O)Cc2ccccc2)C[C@H]2[C@H](c3ccc(C#Cc4ccc(F)cc4)cc3)[C@H](CO)N12 | inactive |
| C[C@@H]1CN([C@@H](C)CO)C(=O)c2cc(NC(=O)C3CCCCC3)ccc2O[C@@H]1CN(C)Cc1ccc(Oc2ccccc2)cc1 | inactive |
| C[C@@H]1CN([C@H](C)CO)C(=O)c2cc(NC(=O)C3CCCCC3)ccc2O[C@@H](C)CCCCO[C@@H]1CN(C)C(=O)CCC(F)(F)F | inactive |
| C[C@@H]1CN([C@H](C)CO)C(=O)Cc2cc(NC(=O)Nc3ccc(C(F)(F)F)cc3)ccc2O[C@H]1CN(C)Cc1ccccc1 | active |
| C[C@@H]1CCCCO[C@H](CN(C)S(=O)(=O)c2ccc(Cl)cc2)[C@H](C)CN([C@H](C)CO)C(=O)c2cc(NC(=O)C3CCCCC3)ccc2O1 | active |
| COc1ccc(S(=O)(=O)N(C)C[C@H]2OCCCC[C@H](C)Oc3ccc(NC(=O)Nc4c(C)noc4C)cc3C(=O)N([C@H](C)CO)C[C@@H]2C)cc1 | inactive |
| C[C@@H]1CCCCO[C@@H](CN(C)C(=O)c2ccncc2)[C@@H](C)CN([C@@H](C)CO)C(=O)c2cc(NS(=O)(=O)c3cn(C)cn3)ccc2O1 | inactive |
| C[C@@H]1CCCCO[C@@H](CN(C)Cc2ccncc2)[C@H](C)CN([C@@H](C)CO)C(=O)c2cc(NC(=O)Nc3ccc(C(F)(F)F)cc3)ccc2O1 | inactive |
| COc1ccncc1-c1ccccc1CN(C(=O)c1ccc(-c2ccc(C#N)cc2)o1)c1ccc(N2CCNCC2)cc1 | active |
| C[C@H]1CCCCO[C@@H](CN(C)Cc2ccncc2)[C@@H](C)CN([C@@H](C)CO)C(=O)c2cc(NC(=O)Nc3ccccc3)ccc2O1 | inactive |
